Read-outs that look alike come from different tables or passages of the source.
Legend:
[1] = system: CSNK1G1; details: concentration: 1 μM, replicates: in singlicate; n = 1
[2] = system: CSNK1G2; details: concentration: 1 μM, replicates: in singlicate; n = 1
[3] = system: CSNK1G3; details: concentration: 1 μM, replicates: in singlicate; n = 1
[4] = system: CSNK2A1; details: concentration: 1 μM, replicates: in singlicate; n = 1
[5] = system: CSNK2A2; details: concentration: 1 μM, replicates: in singlicate; n = 1
[6] = system: T1, CTK; details: concentration: 1 μM, replicates: in singlicate; n = 1
T1 construct: gene MATK

[7] = system: DAPK1; details: concentration: 1 μM, replicates: in singlicate; n = 1
[8] = system: DAPK2; details: concentration: 1 μM, replicates: in singlicate; n = 1
[9] = system: DAPK3; details: concentration: 1 μM, replicates: in singlicate; n = 1
[10] = system: T2, DCAMKL1; details: concentration: 1 μM, replicates: in singlicate; n = 1
T2 construct: gene DCLK1

[11] = system: T3, DCAMKL2; details: concentration: 1 μM, replicates: in singlicate; n = 1
T3 construct: gene DCLK2

[12] = system: T4, DCAMKL3; details: concentration: 1 μM, replicates: in singlicate; n = 1
T4 construct: gene DCLK3

[13] = system: DDR1; details: concentration: 1 μM, replicates: in singlicate; n = 1
[14] = system: DDR2; details: concentration: 1 μM, replicates: in singlicate; n = 1
[15] = system: T5, DLK; details: concentration: 1 μM, replicates: in singlicate; n = 1
T5 construct: gene MAP3K12

[16] = system: T6, DMPK2; details: n = 1
T6 construct: gene CDC42BPG

[17] = system: DMPK; details: concentration: 1 μM, replicates: in singlicate; n = 1
[18] = system: T7, DRAK1; details: concentration: 1 μM, replicates: in singlicate; n = 1
T7 construct: gene STK17A

[19] = system: T8, DRAK2; details: concentration: 1 μM, replicates: in singlicate; n = 1
T8 construct: gene STK17B

[20] = system: DYRK1A; details: concentration: 1 μM, replicates: in singlicate; n = 1
[21] = concentration: 1 μM, replicates: in singlicate
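Further: KINOMEscan kinase panel screen.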

Structure (SMILES): O=C(O)C(F)(F)F.O=C(O)C(F)(F)F.O=c1[nH]ccc2nc(N[C@@H]3CCCNC3)nc(Nc3ccc(S(=O)(=O)N4CCOCC4)cc3)c12 [GSK2177277]
- %Inh [1]: 96.3%
- %Inh [2]: 98.8%
- %Inh [3]: 99.2%
- %Inh [4]: 98.7%
- %Inh [5]: 98.9%
- %Inh [6]: 69%
- %Inh [7]: 98.2%
- %Inh [8]: 98.1%
- %Inh [9]: 99.3%
- %Inh [10]: 98.1%
- %Inh [11]: 100%
- %Inh [12]: 99.5%
- %Inh [13]: 18%
- %Inh [14]: 82%
- %Inh [15]: 95.6%
- %Inh [16, 21]: 92.7%
- %Inh [17]: 99.7%
- %Inh [18]: 98.4%
- %Inh [19]: 94%
- %Inh [20]: 84%

Structure (SMILES): COc1cc(Nc2nccc(-c3c(-c4cccc(NC(=O)c5c(F)cccc5F)c4)nn4ncccc34)n2)cc(OC)c1OC [GSK327238]
- %Inh [1]: 16%
- %Inh [2]: 0%
- %Inh [3]: 20%
- %Inh [4]: 0%
- %Inh [5]: 4%
- %Inh [6]: 14%
- %Inh [7]: 0%
- %Inh [8]: 0%
- %Inh [9]: 0%
- %Inh [10]: 12%
- %Inh [11]: 0%
- %Inh [12]: 43%
- %Inh [13]: 100%
- %Inh [14]: 95.2%
- %Inh [15]: 2%
- %Inh [16, 21]: 100%
- %Inh [17]: 8%
- %Inh [18]: 0%
- %Inh [19]: 0%
- %Inh [20]: 23%

Structure (SMILES): CCS(=O)(=O)c1ccc(OC)c(Nc2nccc(-c3c(-c4cccc(NC(=O)c5c(F)cccc5F)c4)nn4ncccc34)n2)c1 [GSK326180]
- %Inh [1]: 15%
- %Inh [2]: 4%
- %Inh [3]: 15%
- %Inh [4]: 0%
- %Inh [5]: 0%
- %Inh [6]: 0%
- %Inh [7]: 9%
- %Inh [8]: 0%
- %Inh [9]: 9%
- %Inh [10]: 3%
- %Inh [11]: 0%
- %Inh [12]: 1%
- %Inh [13]: 90%
- %Inh [14]: 8%
- %Inh [15]: 0%
- %Inh [16, 21]: 78%
- %Inh [17]: 0%
- %Inh [18]: 0%
- %Inh [19]: 1%
- %Inh [20]: 12%

Structure (SMILES): Cl.c1ccc(-c2ccc3c(Nc4ccc5[nH]ccc5c4)ccnc3c2)nc1 [GW440138]
- %Inh [1]: 0%
- %Inh [2]: 0%
- %Inh [3]: 25%
- %Inh [4]: 0%
- %Inh [5]: 0%
- %Inh [6]: 0%
- %Inh [7]: 5%
- %Inh [8]: 0%
- %Inh [9]: 23%
- %Inh [10]: 0%
- %Inh [11]: 0%
- %Inh [12]: 17%
- %Inh [13]: 99.4%
- %Inh [14]: 79%
- %Inh [15]: 43%
- %Inh [16, 21]: 0%
- %Inh [17]: 0%
- %Inh [18]: 0%
- %Inh [19]: 2%
- %Inh [20]: 0%

Structure (SMILES): O=c1[nH]cc(-c2ccc(N3CCOCC3)cc2)c2sc(-c3cn[nH]c3)cc12 [GSK2276055]
- %Inh [1]: 43%
- %Inh [2]: 43%
- %Inh [3]: 63%
- %Inh [4]: 64%
- %Inh [5]: 79%
- %Inh [6]: 0%
- %Inh [7]: 37%
- %Inh [8]: 19%
- %Inh [9]: 23%
- %Inh [10]: 12%
- %Inh [11]: 0%
- %Inh [12]: 0%
- %Inh [13]: 3%
- %Inh [14]: 0%
- %Inh [15]: 0%
- %Inh [16, 21]: 0%
- %Inh [17]: 0%
- %Inh [18]: 35%
- %Inh [19]: 11%
- %Inh [20]: 99.8%

Structure (SMILES): Nc1ncnc2c1nc(-c1ccccc1)n2-c1ccccc1 [SKF-97293]
- %Inh [1]: 4%
- %Inh [2]: 14%
- %Inh [3]: 7%
- %Inh [4]: 0%
- %Inh [5]: 13%
- %Inh [6]: 42%
- %Inh [7]: 0%
- %Inh [8]: 0%
- %Inh [9]: 17%
- %Inh [10]: 0%
- %Inh [11]: 0%
- %Inh [12]: 3%
- %Inh [13]: 6%
- %Inh [14]: 41%
- %Inh [15]: 23%
- %Inh [16, 21]: 0%
- %Inh [17]: 6%
- %Inh [18]: 0%
- %Inh [19]: 0%
- %Inh [20]: 6%

Structure (SMILES): COc1ccc(Nc2nccc(N3CCC(NC(=O)Nc4cccc(OC)c4)C3)n2)cc1 (centres unmarked) [GSK1379742]
- %Inh [1]: 13%
- %Inh [2]: 0%
- %Inh [3]: 20%
- %Inh [4]: 6%
- %Inh [5]: 0%
- %Inh [6]: 0%
- %Inh [7]: 0%
- %Inh [8]: 0%
- %Inh [9]: 0%
- %Inh [10]: 0%
- %Inh [11]: 0%
- %Inh [12]: 13%
- %Inh [13]: 8%
- %Inh [14]: 24%
- %Inh [15]: 46%
- %Inh [16, 21]: 0%
- %Inh [17]: 0%
- %Inh [18]: 8%
- %Inh [19]: 0%
- %Inh [20]: 4%

Structure (SMILES): O=C(Nc1cccc(-c2nn3ncccc3c2-c2ccnc(Nc3ccccc3)n2)c1)c1c(F)cccc1F [GSK198271]
- %Inh [1]: 19%
- %Inh [2]: 0%
- %Inh [3]: 26%
- %Inh [4]: 8%
- %Inh [5]: 11%
- %Inh [6]: 27%
- %Inh [7]: 11%
- %Inh [8]: 0%
- %Inh [9]: 1%
- %Inh [10]: 18%
- %Inh [11]: 0%
- %Inh [12]: 20%
- %Inh [13]: 100%
- %Inh [14]: 91.8%
- %Inh [15]: 8%
- %Inh [16, 21]: 99.8%
- %Inh [17]: 0%
- %Inh [18]: 0%
- %Inh [19]: 0%
- %Inh [20]: 18%

Structure (SMILES): COCCOCCOc1cc2ncc3c4ccc(C#N)cc4[nH]c3c2cc1OC
- %Inh [1]: 0%
- %Inh [2]: 24%
- %Inh [3]: 17%
- %Inh [4]: 75%
- %Inh [5]: 95.3%
- %Inh [6]: 0%
- %Inh [7]: 0%
- %Inh [8]: 7%
- %Inh [9]: 15%
- %Inh [10]: 20%
- %Inh [11]: 14%
- %Inh [12]: 66%
- %Inh [13]: 0%
- %Inh [14]: 0%
- %Inh [15]: 71%
- %Inh [16, 21]: 0%
- %Inh [17]: 3%
- %Inh [18]: 100%
- %Inh [19]: 100%
- %Inh [20]: 99%

Structure (SMILES): CCn1c(-c2nonc2N)nc2c(C#CC(C)(C)O)ncc(OCCCCN)c21.O=C(O)C(F)(F)F.O=C(O)C(F)(F)F [GSK507274]
- %Inh [1]: 40%
- %Inh [2]: 0%
- %Inh [3]: 15%
- %Inh [4]: 0%
- %Inh [5]: 0%
- %Inh [6]: 2%
- %Inh [7]: 28%
- %Inh [8]: 10%
- %Inh [9]: 82%
- %Inh [10]: 40%
- %Inh [11]: 34%
- %Inh [12]: 98.7%
- %Inh [13]: 0%
- %Inh [14]: 0%
- %Inh [15]: 1%
- %Inh ([16]; 1 µM): 0%
- %Inh [17]: 0%
- %Inh [18]: 0%
- %Inh [19]: 2%
- %Inh [20]: 25%

Reference: publication PMC5540273 (PLoS ONE, 2017)
